Shiga inhibitor = Shiga toxin inhibition. Vero cells, Shiga toxin protein synthesis inhibition reporter. inhibition, % at 38.7 µM. hit rate 9.2% among 290,000; in the data active means inhibition mostly above about 28%, no sharp cut-off; inactive means mostly below about 43%; further: 0% is about no effect
AMA1 RON2 block = disrupts binding of P. falciparum AMA1 to RON2 | hit rate 0.2% among 360,000 | AlphaScreen AMA1-biotinylated RON2 peptide binding | Potency, µM (highest dose often 58.2 µM), for the others: at the highest dose activity change, negative = inhibition, most hits filed as inhibitors;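 further: potency means the concentration at half of the fitted maximal effect; 0% = vehicle wells and -100% = peptide control; nearly all actives have a fitted effect of over 45% in size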
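AMA1 (3D7) with his tag at 25 nM final met compounds first, then biotinylated RON2 peptide at 25 nM; detection used donor plus acceptor beads, 10 µg/mL apiece, read by AlphaScreen after 30 min at room temperature.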
Pf growth 96h = inhibits malaria parasite growth, 96 h. P. falciparum luciferase reporter growth, 96 h. Potency, µM (top dose mostly 28.7 µM), for inactives: at the highest dose activity change, negative = inhibition, actives largely listed as inhibitors. hit rate 6.9% among 320,000; further: potency means the concentration at half of the fitted maximal effect; on the % scale 0 is the no-effect control and ±100 the full control effect
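Two-generation exposure (96 h) targets delayed-death phenotype. Reporter parasites carrying integrated firefly luciferase, in red cells at 2% hematocrit and 0.05% parasitemia final, kept at 37 C, 5% CO2; luminescence loss indicates inhibition.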
Cycloheximide cs = affects cycloheximide protein synthesis inhibition readout, counter-screen | max response, % | hit rate 12% among 300,000 | cell reporter, cycloheximide protein synthesis inhibition counterscreen; in the data active means max response mostly above about 13%, no sharp cut-off; inactive means mostly below about 14%; further: read at 38.3 µM for the half of the compounds with a filed dose; 0% is about no effect
Pf growth 48h = inhibits P. falciparum growth in the first generation, 48 h; P. falciparum luciferase growth in erythrocytes, 48 h; Potency, µM (doses to about 28.7 µM), for inactives: top-dose activity change, negative = inhibition, actives largely listed as inhibitors; hit rate 5.9% among 310,000; further: potency means the concentration at half of the fitted maximal effect; on the % scale 0 is the no-effect control and ±100 the full control effect
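Firefly luciferase activity from engineered P. falciparum reports growth; inhibitors lower the luminescent signal. Cultures contained 2% hematocrit erythrocytes at 0.1% final parasitemia.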
HCV inhibitor = HCV inhibition. Huh7.5.1 HCVcc-Cre infection, luciferase reporter, 44 h. Potency, µM (highest dose often 41.8 µM), for inactives: at the top dose activity change, negative = inhibition, actives largely listed as inhibitors. hit rate 3.4% among 340,000. AID 651820; further: potency means the concentration at half of the fitted maximal effect; on the % scale 0 is the no-effect control and ±100 the full control effect
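Cells (1,000/well) were plated 4 h before compound, then infected with HCVcc-Cre virus (~0.5 moi). After 44 h further culture, infection was read as luciferase luminescence following a 15 min substrate incubation at room temperature.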
* hit, by the source's call; ? = inconclusive; . = no result shown; + = active, no number; [ ] = remark or other dose. An excerpt weighted towards active compounds, which were near 21% of everything screened. Unless noted, the call rests on the fitted dose curve; in most records, active means well fitted curve in the direction sought with a large enough effect; inconclusive means small, poorly fitted or top-dose-only effect, or another doubt; inactive means no such curve, though single readings can be large; an effect the other way counts as inactive or inconclusive.

SMILES	Shiga inhibitor	AMA1 RON2 block	Pf growth 96h	Cycloheximide cs	Pf growth 48h	HCV inhibitor
COc1cccc(CN2CC(C(=O)NCCc3ccc(C)o3)CCC2=O)c1 (stereo not drawn)	13	18%	?	-1	10%	?
CC(=O)N1CCC(C(=O)N2c3ccccc3N=C(c3ccc(C(F)(F)F)cc3)C2C(=O)NC2CCCC2)CC1 (stereo not drawn)	.	1%	.	.	.	.
COc1cccc(CN2CCN(C3CCN(c4ccccc4C)CC3)CC2CCO)c1 (stereo not drawn)	-4	-6%	?	-4	-22%	-1%
COC(=O)c1sccc1NC(=O)/C=C\c1ccc(Cl)cc1Cl	24	-9%	57%	4	.	-1%
Cc1cc(C(=O)CSc2n[nH]c(N)n2)c(C)n1-c1ccc2c(c1)OCO2	38	-13%	12µM*	10*	-25%	?
Cc1cc(N2CCOCC2)nc(N2CCOCC2)c1C#N	.	0%	.	.	.	.
CCCCCN(C(=O)NC(=O)Nc1nncs1)S(C)(=O)=O	-7	?	.	-2	.	3%
COc1ccc(-c2nn(CCC#N)cc2C(=O)NCc2ccccc2)cc1OC	-4	-5%	12µM*	-3	232%	1%
O=C(COc1ccccc1[N+](=O)[O-])N(Cc1cccc(Br)c1)C1CCS(=O)(=O)C1 (stereo not drawn)	-1	12%	?	-7	-29%	14%
O=C(N/N=C/c1ccc(-c2cccc([N+](=O)[O-])c2)o1)c1ccc([N+](=O)[O-])cc1	9	0%	13%	15	?	10µM*
O=C(Nc1nc2cc3c(cc2s1)OCO3)c1ccco1	86*	4%	86%	49*	36%	0%
Cc1ccc(-c2nn(-c3ccccc3)cc2/C=N/NC(=O)c2ccc(Br)o2)cc1	36*	13%	?	24*	?	-11%
O=C(Nc1cc(-c2nc3ccccc3s2)ccc1Cl)c1ccc2c(c1)OCO2	52*	26%	36%	27*	52%	-3%
CC12CCC(=O)N1C(C(=O)Nc1ccc(S(=O)(=O)N3CCCCC3)cc1)CS2 (stereo not drawn)	.	-3%	0%	.	?	13%
CCN1/C(=C/C=C/C=C/C=C/c2sc3ccccc3[n+]2CC)Sc2ccccc21	-14	?	15%	-2	?	?
CC(C)(C)C(=O)Nc1ccc(C(=O)CSc2nnc(C3CC3)n2C2CC2)cc1	.	-3%	-24%	.	4%	-5%
Cc1cc(C)cc(NC(=O)CC2NCCNC2=O)c1 (stereo not drawn)	18	6%	4%	1	.	21%
CC1(C(=O)NCCc2ccccc2)Cc2c(-c3ccc(C(N)=O)cc3)ccnc2O1 (stereo not drawn)	.	4%	.	.	.	.
CCCc1nc2c3ccccc3ccn2c1Cc1cccc(F)c1	.	-10%	.	.	.	.
CCN1C(=O)[C@H]2[C@@H](c3ccc(-c4ccccc4)cc3)N3CCC[C@@]3(C(=O)OC)[C@H]2C1=O	.	6%	13µM*	.	4.7µM*	-2%
CCCCCCCCC(c1nc2ccccc2[nH]1)N1CCN=C1c1cc2ccccc2[nH]1 (stereo not drawn)	.	53%	.	.	.	.
Cc1ccc(NC(=O)c2ccc(-n3cccn3)c([N+](=O)[O-])c2)cc1C	45*	-13%	?	34*	-11%	?
N#C/C(=C/c1cccc(O)c1)C(=O)NCc1ccc(Cl)cc1	12	3%	-22%	-3	?	1%
Clc1ccc2[nH]c3c(NCCCN4CCOCC4)ncnc3c2c1	21	17%	212%	23	0.41µM*	?
COc1ccc(C2(C)CC(C)(C)Nc3ccccc32)cc1 (stereo not drawn)	.	-20%	-30%	0	?	-16%
SMILES	Shiga inhibitor	AMA1 RON2 block	Pf growth 96h	Cycloheximide cs	Pf growth 48h	HCV inhibitor
COc1cc(NC(=O)CN2CCC(C)CC2)c(C)cc1[N+](=O)[O-]	+	8%	10%	9	-13%	11%
CSc1n[nH]c(NC(C)=O)n1	-28	6%	8%	0	1.2µM*	22%
COCCNC(=O)CC(c1ccccc1)c1ccccc1	-19	3%	9.3µM*	-6	.	16%
Cc1cc(=O)oc(C)c1C(=O)NCc1c(F)cc(F)cc1F	45	-3%	?	28*	22%	-11%
COc1ccc(NC(=O)c2ccc(-n3cccn3)c([N+](=O)[O-])c2)cc1	27	9%	-4%	0	-4%	-29%
CN1CCN(c2nc3c(c(=O)n(C)c(=O)n3C)n2Cc2ccccc2F)CC1	11	-12%	-21%	0	-14%	1%
Cc1ccc(C(=O)O/N=C(\N)Cc2cccc3ccccc23)cc1	15	0%	22%	12	1.9µM*	-6%
Cc1ccc(COc2ccsc2C(=O)O)cc1	6	0%	33%	13	3%	6%
CCOC(=O)N1CCN(Cc2c(O)ccc3ccccc23)CC1	-7	1%	25%	-7	90%	13%
CCCOc1cccc(-c2cc(-c3n[nH]c(=S)n3CC)c3ccccc3n2)c1	16	13%	3.7µM*	-2	10µM*	?
CC(C)(C)c1cc(NC(=O)c2cc(F)c(F)c(F)c2F)no1	-3	5%	3%	8	5%	-7%
Cc1c(Cl)cccc1NC(=O)C1=COCCO1	.	-13%	27%	.	53%	5%
COc1cccc(/C=N/Nc2nc3ccccc3[nH]2)c1OC	114*	38%	10µM*	52*	?	-29%
COc1ccccc1C(=O)N(Cc1sccc1C)C1CCS(=O)(=O)C1 (stereo not drawn)	-3	-8%	2.1µM*	-9	2%	34%
CCC(C(=O)O)C1CCC(C)C(C(C)C(O)C(C)C(=O)C(CC)C2OC3(C=CC(O)[C@@]4(CC[C@](C)(C5CC[C@@](O)(CC)C(C)O5)O4)O3)C(C)CC2C)O1 (stereo partly drawn)	.	.	0.21µM*	.	0.43µM*	.
CC12CCC(=O)N1C(C(=O)Nc1cccc(S(=O)(=O)N3CCCCCC3)c1)CS2 (stereo not drawn)	.	-13%	13µM*	.	-13%	?
CCCCOC(=O)Nc1nc2ccc(OC)cc2s1	53*	-8%	-7%	38*	61%	2%
Cc1ccc(NS(=O)(=O)c2c(C)[nH]c(C)c2C(=O)N2CCCCC2)cc1F	-13	-9%	-3%	-9	4%	11%
Cc1cc(C=O)c(C)n1-c1cccc(C(=O)O)c1	-4	-19%	-11%	-2	29%	22%
CCN1C(=O)[C@@H]2[C@@H](c3ccc(-c4ccc(OC)cc4)cc3)N3CCC[C@@]3(C(=O)OC)[C@@H]2C1=O	.	-28%	12µM*	.	9.3µM*	?

Source: PubChem BioAssay (National Center for Advancing Translational Sciences (NCATS))
